Experimental data: PubChem BioAssay (Tox21)
Records with an inconclusive call do not appear. Activity calls are given as the source filed them. Unless noted, calls follow the shape of the dose curve; as a rule, active = well fitted curve in the direction sought with a large enough effect in the repeat runs; inconclusive = weak or mixed curves; inactive = no such curve, though single readings can be large; an effect the other way counts as inactive or inconclusive.

Legend:
[1] = qHTS assay to identify small molecule antagonists of the thyroid receptor (TR) signaling pathway - cell viability counter screen (AID 743064); also: nearly all actives have a fitted effect of over 50% in size
Procedure, shortened: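 Counter screen for cytotoxicity: compound plus T3 (1 nM final) on GH3.TRE-Luc cells, 23.5 h at 37 °C, then fluorescence viability readout with CellTiter-Fluor.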

[2] = qHTS assay to identify small molecule antagonists of the thyroid receptor (TR) signaling pathway (AID 743065); also: series mostly up to about 70 µM; nearly all actives have a fitted effect of over 55% in size
Procedure, shortened: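 GH3.TRE-Luc rat pituitary cells (two TREs driving luciferase) were dosed with compound, then stimulated with 1 nM T3 (final) for 23.5 h at 37 C. ONE-Glo luminescence was the read-out, with CellTiter-Fluor fluorescence as the cytotoxicity counter-screen.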

[3] = test system: thyroid hormone receptor (rat, GH3 cells); experiment: qHTS assay to identify small molecule agonists of the thyroid receptor (TR) signaling pathway (AID 743066; calls by dose curve)
[4] = target: Estrogen receptor (Homo sapiens) (UniProt P03372); experiment: qHTS assay to identify small molecule antagonists of the estrogen receptor alpha (ER-alpha) signaling pathway (AID 743069; active = well fitted curve in the direction sought with a large enough effect in the signal ratio in the repeat runs, not every such curve was filed as active; the % refers to the signal ratio)
Procedure, shortened: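 Beta-lactamase FRET fluorescence is read after 2 hr at room temperature with LiveBLAzer B/G substrate. Before that, ER-alpha-bla HEK293 cells sit 4 hr after plating, then receive compound plus 17beta-estradiol and incubate 18 hr at 37C.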

[5] = qHTS assay to identify small molecule antagonists of the estrogen receptor alpha (ER-alpha) signaling pathway - cell viability counter screen (AID 743074; calls by dose curve;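 also: HEK293 cells carrying ER-alpha-UAS-bla reporter stimulated with 17beta-estradiol; nearly all actives have a fitted effect of over 45% in size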)
[6] = target: Estrogen receptor (Homo sapiens) (UniProt P03372); experiment: qHTS assay to identify small molecule agonists of the estrogen receptor alpha (ER-alpha) signaling pathway (AID 743075; calls by dose curve;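 also: HEK293 GripTite cells with ER-alpha and UAS-driven beta-lactamase reporter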)
[7] = target: Estrogen receptor (Homo sapiens) (UniProt P03372); experiment: qHTS assay to identify small molecule agonists of the estrogen receptor alpha (ER-alpha) signaling pathway using the BG1 cell line (AID 743079); also: nearly all actives have a fitted effect of over 20% in size
[8] = qHTS assay to identify small molecule antagonists of the estrogen receptor alpha (ER-alpha) signaling pathway using the BG1 cell line (AID 743080; calls by dose curve;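 also: BG1 cells stimulated with 17beta-estradiol alongside compound; series mostly up to about 70 µM; nearly all actives have a fitted effect of over 25% in size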)
Procedure, shortened: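 BG1-Luc-4E2 cells (endogenous full-length ER-alpha, 4xERE luciferase) hormone-starved 5 days in charcoal-stripped FBS, plated 4,000/well for 24 h, then compound plus 17beta-estradiol for 21.5 h at 37 C; ONE-Glo luminescence read.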

[9] = qHTS assay to identify small molecule antagonists of the estrogen receptor alpha (ER-alpha) signaling pathway using the BG1 cell line - cell viability counter screen (AID 743081);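 also: compound given together with 17beta-estradiol as the ER stimulus; series mostly up to about 70 µM; nearly all actives have a fitted effect of over 45% in size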
Aromatase (Homo sapiens) = Aromatase (Homo sapiens) (UniProt P11511); experiment: qHTS assay to identify aromatase inhibitors (AID 743083); also: series mostly up to about 70 µM; nearly all actives have a fitted effect of over 55% in size
[10] = qHTS assay to identify aromatase inhibitors - cell viability counter screen (AID 743084);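 also: cells stimulated with testosterone during compound exposure; nearly all actives have a fitted effect of over 55% in size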
[11] = target: Aryl hydrocarbon receptor (Homo sapiens) (UniProt P35869); experiment: qHTS assay to identify small molecule that activate the aryl hydrocarbon receptor (AhR) signaling pathway (AID 743085);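 also: HG2L7.5c1 human HepG2 liver cells with stably integrated DRE-driven firefly reporter; series mostly up to about 70 µM; nearly all actives have a fitted effect of over 15% in size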
Procedure, shortened: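 Measured in HG2L7.5c1 cells: CellTiter-Fluor signal (30 min incubation, 37C) for viability, then luciferase luminescence (30 min, room temperature). Compound contact time was 24 h at 37C, following a 5 h pre-incubation.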

[12] = qHTS assay to identify small molecule that activate the aryl hydrocarbon receptor (AhR) signaling pathway - cell viability counter screen (AID 743086);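 also: HepG2 liver cells carrying the AhR DRE luciferase reporter; series mostly up to about 70 µM; nearly all actives have a fitted effect of over 45% in size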
Procedure, shortened: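 HepG2-AhR-luc (HG2L7.5c1) cells, 4000/well, treated 24 h at 37 C with compound; viability measured as CellTiter-Fluor fluorescence after 30 min in the same wells as the luciferase read.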

[13] = target: Peroxisome proliferator-activated receptor gamma (Homo sapiens) (UniProt P37231); experiment: qHTS assay to identify small molecule agonists of the peroxisome proliferator-activated receptor gamma (PPARg) signaling pathway (AID 743094; active = well fitted activation curve with a large enough effect in the signal ratio in the repeat runs, not every such curve was filed as active; the % refers to the signal ratio)
Procedure, shortened: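 HEK293H PPARg-bla cells, 5 h settle at 37C/5% CO2; compound (DMSO) 17 h, 37C; B/G FRET substrate 1 h RT; fluorescence intensity read-out. qHTS format.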

[14] = qHTS assay to identify small molecule antagonists of the peroxisome proliferator-activated receptor gamma (PPARg) signaling pathway - cell viability counter screen (AID 743194); also: nearly all actives have a fitted effect of over 55% in size
Procedure, shortened: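 Cytotoxicity counter screen in PPARg-bla HEK293H cells, same wells as reporter assay. Compounds plus 50 nM rosiglitazone (final) for 17 h at 37 C, then viability read by CellTiter-Glo luminescence.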

[15] = qHTS assay for small molecule agonists of the antioxidant response element (ARE) signaling pathway (AID 743202; active = well fitted activation curve with a large enough effect in the signal ratio in the repeat runs, not every such curve was filed as active; the % refers to the signal ratio)
Procedure, shortened: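 HepG2 ARE-bla reporter line, 2,000 cells/well; 5 h preincubation 37 C/5% CO2; compound (DMSO) 16 h 37 C; B/G FRET substrate 2 h RT; fluorescence intensity.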

[16] = qHTS assay for small molecule agonists of the antioxidant response element (ARE) signaling pathway - cell viability counter screen (AID 743203; calls by dose curve; also: nearly all actives have a fitted effect of over 55% in size)
Procedure, shortened: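 Luminescence read-out (CellTiter-Glo, 30 min at room temperature) measured cell viability in the same wells as the ARE beta-lactamase reporter. HepG2 ARE-bla cells were treated with compounds for 16 hrs at 37C/5% CO2.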

[17] = qHTS assay for small molecule activators of the heat shock response signaling pathway - cell viability counter screen (AID 743209); also: nearly all actives have a fitted effect of over 50% in size
Procedure, shortened: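 HSE-bla HeLa; 1500 cells/well; overnight 37 C, 5% CO2; compound 5 h 37 C; LiveBLAzer B/G substrate 2.5 h RT; CellTiter-Glo 30 min RT; luminescence.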

[18] = target: Peroxisome proliferator-activated receptor gamma (Homo sapiens) (UniProt P37231); experiment: qHTS assay to identify small molecule antagonists of the peroxisome proliferator-activated receptor gamma (PPARg) signaling pathway (AID 743191; calls by dose curve; also: series mostly up to about 63 µM; nearly all actives have a fitted effect of over 30% in size)
Procedure, shortened: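 GeneBLAzer PPARg UAS-bla HEK293H cells, 5 h post-plating, exposed to compounds 17 h at 37C. LiveBLAzer B/G FRET substrate added for 1 h at room temperature; beta-lactamase reporter read by fluorescence intensity.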

[19] = qHTS assay for small molecule activators of the heat shock response signaling pathway (AID 743210; active = well fitted activation curve with a large enough effect in the signal ratio in the repeat runs, with a control signal flat, not every such curve was filed as active; the % refers to the signal ratio;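 also: HeLa cells with beta-lactamase reporter driven by heat shock elements; series mostly up to about 63 µM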)
Procedure, shortened: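 Beta-lactamase reporter read-out: FRET substrate fluorescence after 2.5 h at RT, following 5 h compound treatment at 37 C of HeLa cells carrying HSE-driven bla reporter; quantitative HTS format.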

Measured: Potency

Sequence of Peroxisome proliferator-activated receptor gamma (Homo sapiens) (P37231 whole entry, looked up): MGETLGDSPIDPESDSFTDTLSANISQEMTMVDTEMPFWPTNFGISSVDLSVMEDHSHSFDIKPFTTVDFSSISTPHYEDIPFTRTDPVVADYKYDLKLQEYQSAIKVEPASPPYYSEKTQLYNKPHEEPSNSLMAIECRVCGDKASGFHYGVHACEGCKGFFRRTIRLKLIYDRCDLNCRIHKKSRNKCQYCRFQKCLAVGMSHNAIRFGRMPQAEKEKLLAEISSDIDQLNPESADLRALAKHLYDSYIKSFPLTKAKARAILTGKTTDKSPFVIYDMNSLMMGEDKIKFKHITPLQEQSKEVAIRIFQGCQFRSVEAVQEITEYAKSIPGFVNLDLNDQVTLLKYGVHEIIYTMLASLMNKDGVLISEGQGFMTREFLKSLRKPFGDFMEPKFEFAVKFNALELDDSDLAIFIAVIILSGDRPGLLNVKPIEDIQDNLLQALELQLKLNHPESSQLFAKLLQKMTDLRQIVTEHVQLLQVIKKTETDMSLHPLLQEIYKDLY
Sequence of Estrogen receptor (Homo sapiens) (P03372 whole entry, looked up): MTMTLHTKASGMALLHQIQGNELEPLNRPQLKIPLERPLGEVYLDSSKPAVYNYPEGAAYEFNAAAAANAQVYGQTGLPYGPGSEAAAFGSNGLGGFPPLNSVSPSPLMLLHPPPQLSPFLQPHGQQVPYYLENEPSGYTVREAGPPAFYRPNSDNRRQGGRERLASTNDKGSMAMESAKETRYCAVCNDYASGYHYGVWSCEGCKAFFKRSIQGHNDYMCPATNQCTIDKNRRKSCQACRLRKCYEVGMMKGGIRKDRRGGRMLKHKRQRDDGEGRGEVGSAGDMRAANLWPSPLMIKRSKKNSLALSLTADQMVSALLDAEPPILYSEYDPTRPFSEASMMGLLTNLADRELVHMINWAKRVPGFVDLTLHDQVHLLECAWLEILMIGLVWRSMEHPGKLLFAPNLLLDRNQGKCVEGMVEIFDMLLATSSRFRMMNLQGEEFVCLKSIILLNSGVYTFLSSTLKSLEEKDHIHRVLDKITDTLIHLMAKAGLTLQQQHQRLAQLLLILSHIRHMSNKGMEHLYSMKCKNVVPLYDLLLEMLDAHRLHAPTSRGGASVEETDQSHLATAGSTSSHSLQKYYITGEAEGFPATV
Sequence of Aromatase (Homo sapiens) (P11511 whole entry, looked up): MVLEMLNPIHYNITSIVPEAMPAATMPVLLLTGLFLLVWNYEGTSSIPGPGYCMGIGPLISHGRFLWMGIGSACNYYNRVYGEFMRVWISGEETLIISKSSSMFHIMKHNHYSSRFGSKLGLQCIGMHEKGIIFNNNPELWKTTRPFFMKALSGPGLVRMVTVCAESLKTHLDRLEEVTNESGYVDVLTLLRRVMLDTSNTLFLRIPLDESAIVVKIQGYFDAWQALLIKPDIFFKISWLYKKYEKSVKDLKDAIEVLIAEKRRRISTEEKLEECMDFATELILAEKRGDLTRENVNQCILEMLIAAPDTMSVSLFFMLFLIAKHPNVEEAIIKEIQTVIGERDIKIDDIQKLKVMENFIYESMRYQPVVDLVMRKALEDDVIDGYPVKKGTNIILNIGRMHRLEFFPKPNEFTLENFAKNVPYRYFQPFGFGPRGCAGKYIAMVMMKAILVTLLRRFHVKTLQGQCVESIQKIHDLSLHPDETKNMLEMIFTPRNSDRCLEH
Sequence of Aryl hydrocarbon receptor (Homo sapiens) (P35869 whole entry, looked up): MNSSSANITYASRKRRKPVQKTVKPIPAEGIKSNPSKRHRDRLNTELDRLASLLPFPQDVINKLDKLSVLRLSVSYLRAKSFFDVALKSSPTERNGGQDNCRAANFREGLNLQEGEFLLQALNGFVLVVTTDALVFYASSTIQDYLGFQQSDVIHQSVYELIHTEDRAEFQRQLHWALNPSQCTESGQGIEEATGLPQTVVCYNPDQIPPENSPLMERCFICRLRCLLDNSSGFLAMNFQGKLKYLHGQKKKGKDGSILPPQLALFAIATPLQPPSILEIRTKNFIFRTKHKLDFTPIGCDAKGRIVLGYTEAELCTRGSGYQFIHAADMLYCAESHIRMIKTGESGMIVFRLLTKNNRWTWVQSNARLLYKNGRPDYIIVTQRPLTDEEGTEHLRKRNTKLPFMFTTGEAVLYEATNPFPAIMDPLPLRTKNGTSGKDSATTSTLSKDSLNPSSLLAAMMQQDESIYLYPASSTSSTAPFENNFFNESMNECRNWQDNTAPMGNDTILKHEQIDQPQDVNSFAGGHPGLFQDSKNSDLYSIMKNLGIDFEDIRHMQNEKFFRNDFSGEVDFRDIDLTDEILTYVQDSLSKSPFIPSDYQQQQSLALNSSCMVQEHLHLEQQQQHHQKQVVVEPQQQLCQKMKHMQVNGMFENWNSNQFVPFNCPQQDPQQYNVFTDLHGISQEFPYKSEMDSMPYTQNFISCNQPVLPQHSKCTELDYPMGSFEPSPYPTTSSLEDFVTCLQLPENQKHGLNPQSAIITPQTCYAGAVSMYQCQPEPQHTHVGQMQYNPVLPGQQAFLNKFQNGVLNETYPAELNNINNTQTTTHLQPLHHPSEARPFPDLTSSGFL

CC1=C2[C@@H]([C@H](C)CC[C@H]2/C=C(\C)C(=O)O)[C@H](O)C1
inactive: [1] | [2] | [3] | [4] | [5] | [6] | [7] | [8] | [9] | Aromatase (Homo sapiens) | [10] | [11] | [12] | [13] | [14] | [15] | [16] | [17]

C=CC(=O)NC(C)C
inactive: [1] | [2] | [3] | [4] | [5] | [6] | [7] | [8] | [9] | Aromatase (Homo sapiens) | [10] | [11] | [12] | [13] | [18] | [14] | [15] | [17] | [19]

CC(C)c1ccc(C#N)cc1
inactive: [1] | [2] | [3] | [4] | [5] | [6] | [7] | [8] | [9] | Aromatase (Homo sapiens) | [10] | [11] | [12] | [13] | [18] | [14] | [15] | [16] | [17] | [19]

CC(C)N(C)C
inactive: [1] | [2] | [3] | [4] | [5] | [6] | [7] | [8] | [9] | Aromatase (Homo sapiens) | [10] | [11] | [12] | [13] | [18] | [14] | [15] | [17] | [19]

O=CNNC=O
inactive: [1] | [2] | [3] | [4] | [5] | [6] | [7] | [8] | [9] | Aromatase (Homo sapiens) | [10] | [11] | [12] | [13] | [14] | [15] | [16]

COc1ccc(CCN(C)CCCN2CCc3cc(OC)c(OC)cc3CC2=O)cc1OC
inactive: [1] | [2] | [3] | [4] | [5] | [6] | [7] | [8] | [9] | Aromatase (Homo sapiens) | [10] | [11] | [12] | [13] | [14] | [15] | [16] | [17]

NC(=O)CCCCC(N)=O
inactive: [1] | [2] | [3] | [4] | [5] | [6] | [7] | [8] | [9] | Aromatase (Homo sapiens) | [10] | [11] | [12] | [13] | [18] | [14] | [16] | [17] | [19]

CC(C)CC(O)CC(C)C
inactive: [1] | [2] | [3] | [4] | [5] | [6] | [7] | [8] | [9] | Aromatase (Homo sapiens) | [10] | [11] | [12] | [13] | [14] | [16] | [17] | [19]

O=C(O)CNC(=O)c1ccccc1I
inactive: [1] | [2] | [3] | [4] | [5] | [6] | [7] | [8] | [9] | Aromatase (Homo sapiens) | [10] | [11] | [13] | [18] | [14] | [15] | [16] | [17] | [19]

CCSC(=O)N(CC)CC
inactive: [1] | [2] | [3] | [4] | [5] | [6] | [7] | [8] | [9] | Aromatase (Homo sapiens) | [10] | [11] | [12] | [13] | [14] | [16] | [17] | [19]

CCN(CC)CCNC(=O)c1cc(Cl)c(N)cc1OC
inactive: [1] | [2] | [3] | [4] | [5] | [6] | [7] | [8] | [9] | Aromatase (Homo sapiens) | [10] | [11] | [12] | [14] | [15] | [16] | [17] | [19]

CCCCCCCCCCCCCCN(C)C
inactive: [1] | [2] | [3] | [4] | [5] | [6] | [7] | [8] | [9] | Aromatase (Homo sapiens) | [10] | [12] | [13] | [18] | [14] | [15] | [16] | [17] | [19]

O=c1[nH]c2cc(C(F)(F)F)c(N3CCOCC3)cc2n(CP(=O)(O)O)c1=O
inactive: [1] | [2] | [3] | [4] | [5] | [6] | [7] | [8] | [9] | Aromatase (Homo sapiens) | [10] | [11] | [12] | [13] | [18] | [14] | [15] | [16] | [17] | [19]

O=C(NC(Cc1cc(=O)[nH]c2ccccc12)C(=O)O)c1ccc(Cl)cc1 (centres undefined)
inactive: [1] | [2] | [3] | [4] | [5] | [6] | [7] | [8] | [9] | Aromatase (Homo sapiens) | [10] | [11] | [12] | [13] | [18] | [14] | [15] | [17] | [19]

CN1C(CSCC(F)(F)F)Nc2cc(Cl)c(S(N)(=O)=O)cc2S1(=O)=O (centres undefined)
inactive: [1] | [2] | [3] | [4] | [5] | [6] | [7] | [8] | [9] | Aromatase (Homo sapiens) | [10] | [11] | [12] | [13] | [18] | [14] | [17] | [19]
